# Data from PubChem BioAssay AID1159580 (chemical genetic matrix, 2015).
# In all, about 5,500 compounds went through this assay and about 2,000 (36%) were called active. About 18% were inconclusive and are not listed. The list shows a part of the results. A number with no mark means an inactive call. Cut-off read from the data, not from the text of the source: active = normalized growth mostly below about 0.91 (no sharp cut-off); inconclusive = no clear call, values can overlap the other calls; inactive = mostly above about 0.92.
# Assay: chemical genetic growth profiling, strain panel (AID 1159580);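 note: tested at 20 µM; growth read once vehicle control cultures reached saturation at 30 °C; 1 = growth at the plate median or of vehicle wells; lower values mean less growth of the strain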
# Details: S. cerevisiae deletion strains, growth OD
smiles,measurement,setting,value
Oc1ccc2c3c1O[C@H]1c4oc5ccccc5c4C[C@@]4(O)C(C2)N(CC2CC2)CCC314 (stereo partly drawn),normalized growth,"locus YAL040C, strain CLN3, active compounds read low",1.01
same,normalized growth,"locus YCL061C, strain MRC1 (second series), active compounds read low",1
same,normalized growth,"locus YDR363W, strain ESC2, active compounds read low",0.994
same,normalized growth,"locus YER002W, strain NOP16, active compounds read low",0.988
same,normalized growth,"locus YJR075W, strain HOC1, active compounds read low",0.99
same,normalized growth,"locus YMR307W, strain GAS1, active compounds read low",0.988
same,normalized growth,"locus YNL175C, strain NOP13, active compounds read low",1.01
same,normalized growth,"locus YNL197C, strain WHI3, active compounds read low",1.01
same,normalized growth,"locus YNL224C, strain SQS1, active compounds read low",1
same,normalized growth,"locus YNL322C, strain KRE1, active compounds read low",0.993
same,normalized growth,"locus YOR083W, strain WHI5 (second series), active compounds read low",1.01
same,normalized growth,"locus YPL055C, strain LGE1, active compounds read low",0.975
O=S(=O)(Nc1cc(C(F)(F)F)ccc1F)c1cc(C(F)(F)F)ccc1Cl,normalized growth,"locus YAR019C, strain CDC15, active compounds read low",0.942
same,normalized growth,"locus YBL105C, strain PKC1, active compounds read low",0.947
same,normalized growth,"locus YBR135W, strain CKS1, active compounds read low",0.937
same,normalized growth,"locus YBR136W, strain MEC1, active compounds read low",0.943
same,normalized growth,"locus YBR160W, strain CDC28, active compounds read low",0.931
same,normalized growth,"locus YDL017W, strain CDC7, active compounds read low",0.944
same,normalized growth,"locus YDL028C, strain MPS1, active compounds read low",0.941
same,normalized growth,"locus YDL101C, strain DUN1, active compounds read low",0.969
same,normalized growth,"locus YDL108W, strain KIN28, active compounds read low",0.949
same,normalized growth,"locus YDL132W, strain cdc53, active compounds read low",0.945
same,normalized growth,"locus YDL214C, strain PRR2, active compounds read low",0.905
same,normalized growth,"locus YDR052C, strain DBF4, active compounds read low",0.957
same,normalized growth,"locus YDR054C, strain cdc34, active compounds read low",0.94
same,normalized growth,"locus YDR226W, strain ADK1, active compounds read low",0.95
same,normalized growth,"locus YDR477W, strain SNF1, active compounds read low",0.917
same,normalized growth,"locus YER123W, strain YCK3, active compounds read low",0.868
same,normalized growth,"locus YER133W, strain GLC7, active compounds read low",0.923
same,normalized growth,"locus YFL009W, strain cdc4, active compounds read low",0.939
same,normalized growth,"locus YFL029C, strain CAK1, active compounds read low",0.941
same,normalized growth,"locus YFR003C, strain YPI1, active compounds read low",0.946
same,normalized growth,"locus YFR019W, strain FAB1, active compounds read low",0.894
same,normalized growth,"locus YFR028C, strain CDC14, active compounds read low",0.939
same,normalized growth,"locus YGR040W, strain KSS1, active compounds read low",0.905
same,normalized growth,"locus YGR052W, strain FMP48, active compounds read low",0.831
same,normalized growth,"locus YGR092W, strain DBF2, active compounds read low",0.82
same,normalized growth,"locus YHR030C, strain SLT2, active compounds read low",0.644 (active)
same,normalized growth,"locus YHR079C, strain IRE1, active compounds read low",0.824
same,normalized growth,"locus YHR082C, strain KSP1, active compounds read low",0.771
same,normalized growth,"locus YHR205W, strain SCH9, active compounds read low",0.887
same,normalized growth,"locus YIL147C, strain SLN1, active compounds read low",0.95
same,normalized growth,"locus YJL095W, strain BCK1, active compounds read low",0.886
same,normalized growth,"locus YJL128C, strain PBS2, active compounds read low",0.911
same,normalized growth,"locus YJL157C, strain FAR1, active compounds read low",0.904
same,normalized growth,"locus YJR016C, strain ILV3, active compounds read low",0.941
same,normalized growth,"locus YJR066W, strain TOR1 (second series), active compounds read low",0.904
same,normalized growth,"locus YJR066W, strain TOR1, active compounds read low",0.82
same,normalized growth,"locus YKL048C, strain ELM1, active compounds read low",0.852
same,normalized growth,"locus YKL067W, strain YNK1, active compounds read low",0.905
same,normalized growth,"locus YKL101W, strain HSL1, active compounds read low",0.88
same,normalized growth,"locus YKL193C, strain SDS22, active compounds read low",0.938
same,normalized growth,"locus YKL203C, strain TOR2, active compounds read low",0.933
same,normalized growth,"locus YLR113W, strain HOG1, active compounds read low",0.715 (active)
same,normalized growth,"locus YLR133W, strain CKI1, active compounds read low",0.902
same,normalized growth,"locus YLR403W, strain SFP1, active compounds read low",0.902
same,normalized growth,"locus YML070W, strain DAK1, active compounds read low",0.864
same,normalized growth,"locus YMR001C, strain CDC5, active compounds read low",0.943
same,normalized growth,"locus YMR205C, strain PFK2 (second series), active compounds read low",0.925
same,normalized growth,"locus YMR277W, strain FCP1, active compounds read low",0.944
same,normalized growth,"locus YNL006W, strain LST8, active compounds read low",0.936
same,normalized growth,"locus YNL020C, strain ARK1, active compounds read low",0.882
same,normalized growth,"locus YNL161W, strain CBK1, active compounds read low",0.939
same,normalized growth,"locus YNL183C, strain NPR1, active compounds read low",0.808
same,normalized growth,"locus YNL207W, strain RIO2, active compounds read low",0.937
same,normalized growth,"locus YNL222W, strain SSU72, active compounds read low",0.938
same,normalized growth,"locus YNL307C, strain MCK1 (second series), active compounds read low",0.861
same,normalized growth,"locus YOL078W, strain AVO1, active compounds read low",0.935
same,normalized growth,"locus YOL136C, strain PFK27, active compounds read low",0.858
same,normalized growth,"locus YOR061W, strain CKA2, active compounds read low",0.908
same,normalized growth,"locus YOR119C, strain RIO1, active compounds read low",0.951
same,normalized growth,"locus YOR231W, strain MKK1, active compounds read low",0.817
same,normalized growth,"locus YOR329C, strain SCD5, active compounds read low",0.947
same,normalized growth,"locus YPL031C, strain PHO85, active compounds read low",0.881
same,normalized growth,"locus YPL153C, strain RAD53, active compounds read low",0.867
same,normalized growth,"locus YPL204W, strain HRR25, active compounds read low",0.876
same,normalized growth,"locus YPL209C, strain IPL1, active compounds read low",0.935
same,normalized growth,"locus YPL256C, strain CLN2, active compounds read low",0.694 (active)
same,normalized growth,"locus YPR025C, strain CCL1, active compounds read low",0.937
same,normalized growth,"locus YPR106W, strain ISR1, active compounds read low",0.929
same,normalized growth,"locus YPR111W, strain DBF20, active compounds read low",0.925
same,normalized growth,"strain NNK1, active compounds read low",0.934
same,normalized growth,"strain TSCII, active compounds read low",0.941
